From PubChem
POLB inh: DNA polymerase beta (human) inhibition; P06746; Pol beta primer extension/strand displacement, fluorescence kinetic; Potency, µM (highest dose often 114 µM), most hits filed as inhibitors; 340,000 compounds, 1.3% hits; AID 485314
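Values derive from four-parameter Hill fits of normalized kinetic data: reads at 0 and 10 min following addition of 50 nM substrate to 10 nM Pol beta preincubated 15 min with compound.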
TDP1 block: TDP1 (human) enzyme inhibition; Q9NUW8; recombinant TDP1, AlphaScreen DNA substrate cleavage; Potency, µM (doses to about 130 µM), actives largely listed as inhibitors; 350,000 compounds, 0.28% hits; AID 485290; note: nearly all actives have a fitted effect of over 40% in size
Target sequence (Q9NUW8 whole entry, looked up): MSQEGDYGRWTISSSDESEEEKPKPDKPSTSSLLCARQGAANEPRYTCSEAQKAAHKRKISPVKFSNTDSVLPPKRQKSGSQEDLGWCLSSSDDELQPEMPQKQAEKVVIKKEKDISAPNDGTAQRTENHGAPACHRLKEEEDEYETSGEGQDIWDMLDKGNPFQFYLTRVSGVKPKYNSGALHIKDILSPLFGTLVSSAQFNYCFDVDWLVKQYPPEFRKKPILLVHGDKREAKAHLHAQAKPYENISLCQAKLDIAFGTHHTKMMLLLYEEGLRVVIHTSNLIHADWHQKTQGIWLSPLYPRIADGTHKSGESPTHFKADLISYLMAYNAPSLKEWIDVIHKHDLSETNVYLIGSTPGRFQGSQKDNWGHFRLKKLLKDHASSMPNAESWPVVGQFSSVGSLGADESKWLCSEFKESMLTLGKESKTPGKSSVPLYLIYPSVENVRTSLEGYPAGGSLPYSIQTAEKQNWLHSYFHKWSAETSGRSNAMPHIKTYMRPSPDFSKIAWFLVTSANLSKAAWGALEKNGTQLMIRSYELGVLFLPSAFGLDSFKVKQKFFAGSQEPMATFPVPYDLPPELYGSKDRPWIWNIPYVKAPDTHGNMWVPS
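Steps: enzyme plus compound, 15 min RT; add biotin/phosphotyrosine-FITC oligonucleotide (15 nM final), react 5 min; add donor/acceptor beads (10 ug/ml final), 10 min; read AlphaScreen. Tdp1 at 1 nM final.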
FEN1 inh: human FEN1 inhibition; Potency, µM (doses to about 114 µM), hits mostly inhibitors; Recombinant FEN1 flap cleavage, fluorescence, 15 min; 390,000 compounds, 0.35% hits; P39748; note: nearly all actives have a fitted effect of over 65% in size
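Reaction started by adding substrate (50 nM final) to 10 nM enzyme after 15 min room-temperature compound preincubation. Reads at 0 and 15 min, with data normalized and fitted to a four-parameter Hill equation.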
Pol kappa inh-1: inhibitors of human DNA polymerase kappa; purified Pol kappa, fluorescent DNA synthesis assay, 10 min; Potency, µM (titrated, usually from 107 µM), most hits filed as inhibitors; 400,000 compounds, 0.53% hits; AID 588579
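50 nM final substrate added after 15 min RT preincubation of 10 nM Pol kappa with compound; fluorescence read at 0 and 10 min.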
POLI inh: blocks human DNA polymerase iota activity; Q9UNA4; Pol iota fluorescent replication assay, 10 min; Potency, µM (highest dose often 115 µM), most hits filed as inhibitors; 390,000 compounds, 1% hits
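Pol iota at 10 nM preincubated 15 min with compounds at room temperature; reaction started with fluorescent substrate, 50 nM final. Fluorescence read kinetically at 0 and 10 min; buffer-only wells as negative control.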
Pol eta inh-1: inhibitors of human DNA polymerase eta. Potency, µM (doses to about 114 µM), hits mostly inhibitors. recombinant Pol eta, fluorescent DNA replication assay. Q9Y253. 390,000 compounds, 1.2% hits
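Fluorescent replication assay: 50 nM final substrate added after a 15 min room-temperature compound preincubation with 10 nM enzyme. Signal taken at 0 min and again at 10 min.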
POLI cherry-pick: Human Pol iota inhibitor confirmatory assay; 1,500 compounds, 77% hits; Pol iota primer extension, TAMRA/BHQ fluorescence; Potency, µM, actives largely listed as inhibitors; shares compounds with Pol kappa inh-1
GALK inh confirm: confirmation of human galactokinase (GALK) inhibitors. purified GALK, Kinase-Glo ATP depletion luminescence. Potency, µM (highest dose often 115 µM), most hits filed as inhibitors. shares compounds with Pol eta inh-1. 150 compounds, 70% hits
Redox cycling: counter-screen for GALK inhibitors: redox cycling H2O2 generation | 150 compounds, 40% hits | Phenol red-HRP H2O2 redox cycling, absorbance 600 nm | AID 2035 | Potency, µM (series often up to 115 µM), hits mostly inhibitors | shares compounds with Pol eta inh-1
HEK293 viability: reduces HEK-293 cell viability in GALK counter-screen; HEK-293 viability, ATP luminescence (CellTiter-Glo), 24/48 h; 170 compounds, 10% hits; shares compounds with Pol eta inh-1; Potency, µM (series often up to 46.1 µM), usual class: inhibitors; AID 2547
Pol kappa inh-2: confirmation of human DNA polymerase kappa inhibitors | shares compounds with Pol eta inh-1 | 920 compounds, 76% hits | Potency, µM, most hits filed as inhibitors | purified Pol-kappa, fluorescent strand-displacement substrate
Pol eta inh-2: Pol eta (human) inhibition, cherry-pick confirmation | shares compounds with Pol eta inh-1 | Pol eta primer extension, TAMRA/BHQ fluorescence, 10 min | Potency, µM, usual class: inhibitors | 2,600 compounds, 64% hits | AID 720502
Of the large screens only hits and unclear results are named; the others gave an inactive call (follow-up assays come after a bar, where shown). The list is not random: actives were taken first. Their share in the collection is about 2.4%. Calls come from the whole dose curve; as a rule, active = well fitted curve in the direction sought with a large enough effect; inconclusive = small, poorly fitted or top-dose-only effect, or another doubt; inactive = no such curve, though single readings can be large; an effect the other way counts as inactive or inconclusive.

COc1ccc(-c2cnnc(N/N=C/c3ccc(O)c(O)c3)n2)cc1	POLB inh 3.5µM, FEN1 inh inconclusive, Pol kappa inh-1 25µM, POLI inh 8.9µM, Pol eta inh-1 20µM | POLI cherry-pick 47 | Pol eta inh-2 30
CCc1ccc(C(=O)c2cn(CC(=O)Nc3ccc4c(c3)OCO4)c3ccc(CC)cc3c2=O)cc1	POLB inh 4.5µM, Pol eta inh-1 89µM | POLI cherry-pick 42 | Pol eta inh-2 inconclusive
C=CCNC(=O)c1ccc(Cn2c(=S)[nH]c3cc4c(cc3c2=O)OCO4)cc1	FEN1 inh inconclusive, Pol kappa inh-1 79µM, POLI inh 20µM, Pol eta inh-1 inconclusive | POLI cherry-pick 67 | Pol kappa inh-2 47
Cc1ccc(CNc2ccc(O)cc2)cc1	POLB inh inconclusive, FEN1 inh inconclusive, Pol kappa inh-1 inconclusive, POLI inh 3.5µM, Pol eta inh-1 28µM | POLI cherry-pick inconclusive | Pol eta inh-2 inconclusive
CC1(C)CCC(c2ccc(Cl)cc2)=C(CN2CCN(c3ccc(C(=O)NS(=O)(=O)c4ccc(N[C@H](CCN5CCOCC5)CSc5ccccc5)c(S(=O)(=O)C(F)(F)F)c4)cc3)CC2)C1	FEN1 inh inconclusive, Pol kappa inh-1 45µM, POLI inh 40µM (no result: POLB inh, TDP1 block, Pol eta inh-1) | POLI cherry-pick 67 | Pol kappa inh-2 inconclusive | Pol eta inh-2 inconclusive
COc1cc(C)cc(C(=O)O)c1C1=C(O)c2cccc(O)c2C(=O)C1=O	POLB inh 28µM, FEN1 inh inconclusive, Pol kappa inh-1 50µM, POLI inh 35µM, Pol eta inh-1 16µM (no result: TDP1 block) | POLI cherry-pick 34 | Pol eta inh-2 24
Cc1ccccc1CCNC(=O)c1ccc2c(c1)c(C)c(C)n2Cc1ccccc1	none
COc1cccc(C(=O)OCC(=O)Nc2sc3c(c2C(N)=O)CCC3)c1O	TDP1 block inconclusive, FEN1 inh inconclusive, Pol kappa inh-1 79µM, POLI inh 20µM, Pol eta inh-1 22µM (no result: POLB inh) | POLI cherry-pick 42 | Pol kappa inh-2 27 | Pol eta inh-2 30
O=C(O)c1ccc(N=Nc2c(O)ccc3ncccc23)cc1	POLB inh 5µM, FEN1 inh inconclusive, Pol kappa inh-1 28µM, POLI inh 4µM, Pol eta inh-1 2.8µM (no result: TDP1 block) | POLI cherry-pick 34 | Pol kappa inh-2 11 | Pol eta inh-2 15
COc1ccccc1NS(=O)(=O)c1cc([N+](=O)[O-])ccc1N/N=C/c1c[nH]c2ccccc12	none
COc1cc(/C=C/c2[nH]c(=O)[nH]c(=O)c2[N+](=O)[O-])cc(OC)c1O	none
